Data as given in PubChem BioAssay (NCATS).
Unmarked numbers belong to inactive results. Inconclusive results are not listed. A call without a number means that no potency is given here. Calls of active or inactive are those of the source. Unless noted, calls come from the whole dose curve; as a rule, active = well fitted curve in the direction sought with a large enough effect; inconclusive = small, poorly fitted or top-dose-only effect, or another doubt; inactive = no such curve, though single readings can be large; an effect the other way counts as inactive or inconclusive.

Assays:
[1] = molecular target: Lysosomal acid glucosylceramidase (Homo sapiens) (UniProt P04062); assay: Glucocerebrosidase-p2 (AID 348; in the data active = potency below about 10 µM; note: potency is the fitted concentration of half-maximal effect); conditions: purified GBA, blue fluorogenic substrate, 40 min
In short: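 Normal human glucocerebrosidase (0.2 nM) with blue fluorogenic substrate (80 uM final) in citrate/phosphate pH 5.9 with 10mM sodium taurocholate, 0.01% tween-20; 40 min RT, NaOH/glycine stop; fluorescence Ex 365/Em 440; AC50 from a titration from 0.6 nM upwards.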

[2] = AP1 Signaling Pathway (AID 357; active = well fitted curve in either direction with a large enough effect, not every such curve was filed as active;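 note: ME-180 reporter cells stimulated with EGF at its EC50 level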); conditions: ME-180 AP-1-bla reporter, EGF-induced, beta-lactamase ratio, 5 h; at 7.69 µM (top of the series) unless noted
In short: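 In this screen, ME-180 cells in Opti-MEM with 0.5% dialyzed FBS received EC50 EGF and compound titrations for 5 h. AP-1 reporter beta-lactamase was detected via CCF4 ratio, giving AC50 for positive and negative modulators.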

[3] = NFAT Signaling Pathway (AID 444; active = well fitted curve in either direction with a large enough effect, not every such curve was filed as active;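 note: carbachol stimulus at about its EC50 of 1 µM final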); conditions: Jurkat NFAT-bla M1, carbachol, beta-lactamase ratio, 5 h; at 7.69 µM (top of the series) unless noted
In short: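 Jurkat cells carrying an NFAT-driven β-lactamase reporter and co-transfected muscarinic M1 receptor were treated with compound plus carbachol (1 uM final, an EC50 level) for 5 h at 37 °C. CCF4 loading followed for 1 h at RT; 460/530 nm ratio gave %activity.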

[4] = Stat Signaling Pathway (AID 446; active = well fitted curve in either direction with a large enough effect, not every such curve was filed as active;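 note: ME-180 cervical cancer cells given 40 pM IL-6 alongside compound; SIE-controlled beta-lactamase reporter measured as 460/530 nm FRET emission ratio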); conditions: ME-180 (cervical carcinoma) SIE beta-lactamase reporter, IL-6 stimulated, 5 h; at 7.69 µM (top of the series) unless noted
In short: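 FRET read-out (405 nm excitation, 460/530 nm emission) of a beta-lactamase reporter under a STAT-inducible element in ME-180 cervical carcinoma cells. Cells with compound receive 40 pM IL-6 for 5 h. Values are normalised to AC90 stimulation and AC90 JAK-inhibitor controls.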

[5] = molecular target: Glucocorticoid receptor (Homo sapiens) (UniProt P04150); assay: GR-GFP Redistribution (AID 450;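 active = compounds whose dose series gives a full or clear partial fitted curve of increased nuclear translocation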; note: potency is the fitted concentration of half-maximal effect); conditions: U2OS GR-GFP nuclear translocation, laser cytometry, 2 h
[6] = molecular target: Glucocorticoid receptor (Homo sapiens) (UniProt P04150); assay: GR-EFC Redistribution (AID 451; calls by dose curve; note: potency is the fitted concentration of half-maximal effect); conditions: CHO-K1 GR-EFC translocation, beta-gal luminescence, 2 h
In short: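 CHO-K1 cells stably expressing nuclear-localized β-gal enzyme acceptor and GR fused C-terminally to the enzyme donor fragment; ligand-driven nuclear translocation restores β-gal by complementation. Compounds titrated up to 46 uM final, 2 h at 37 °C; luminescence read.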

[7] = molecular target: Mitogen-activated protein kinase 10 (Mus musculus) (UniProt Q61831); assay: JNK3 AlphaScreen Assay (AID 530; active = well fitted curve in either direction with a large enough effect, not every such curve was filed as active;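 note: kinase came from lysate of stimulated human HepG2 cells; signal reports phosphorylation of biotinylated GST-cJun 1-79 at Ser73 with 10 µM ATP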); conditions: JNK3 lysate, c-Jun phosphorylation; series mostly up to 57.1 µM
In short: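 Biotinylated GST-cJun(1-79) served as substrate for JNK3 in HepG2 lysates stimulated with IL-1beta and TNF-alpha. ATP was 10 uM final, pH 7.6. Ser73 phosphorylation was quantified by AlphaScreen (680 nm excitation).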

[8] = molecular target: 3',5'-cyclic-AMP phosphodiesterase 4B (Homo sapiens) (UniProt Q07343); assay: qHTS Assay for Inhibitors of PDE-IV (AID 607; active = well fitted activation curve with a large enough effect in the main read-out, with a control signal flat, not every such curve was filed as active); conditions: HEK293 ACTOne CNG channel cells, membrane potential fluorescence; series mostly up to 22.9 µM
In short: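 Cell-based read-out of cAMP via a modified cyclic nucleotide-gated channel and membrane potential dye (535/590 nm) in HEK293 cells expressing PDE4 endogenously. Compounds tested up to 22.9 uM final; 100 uM RO 20-1724 reference.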

[9] = molecular target: Dual specificity protein kinase CLK4 (Homo sapiens) (UniProt Q9HAZ1); assay: qHTS Assay for Inhibitors of CDC-like Kinase 4 (Kinase-Glo Assay) (AID 1770); conditions: recombinant Clk4, Kinase-Glo ATP depletion luminescence; series mostly up to 66.7 µM; note: nearly all actives have a fitted effect of over 65% in size; note: potency is the fitted concentration of half-maximal effect
In short: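 Luminescent ATP-depletion read-out (Kinase-Glo) after 4.5 h room-temperature reaction of Clk4 (25 nM final) with RS peptide (100 uM) and ATP (1 uM), pH 7.5 Tris buffer with MgCl2 and DTT.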

[10] = molecular target: Dual specificity protein kinase CLK4 (Homo sapiens) (UniProt Q9HAZ1); assay: qHTS Assay for Inhibitors of CDC-like Kinase 4 (ADP-Glo Assay) (AID 1771); conditions: recombinant CLK4, ADP-Glo luminescence; series mostly up to 80 µM; note: nearly all actives have a fitted effect of over 70% in size; note: potency is the fitted concentration of half-maximal effect
In short: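 25 nM Clk4, 100 uM RS peptide, 1 uM ATP (final); 2 mM MgCl2, 0.5 mM EGTA, 2.5 mM DTT, 0.01% Triton X-100; 1 hr RT. ADP-Glo readout: ATP depletion 45 min, conversion/luciferase 30 min, luminescence.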

[11] = molecular target: Dual specificity protein kinase CLK4 (Homo sapiens) (UniProt Q9HAZ1); assay: qHTS Assay for Inhibitors of CDC-like Kinase 4 (ADP-FP Assay) (AID 1795); conditions: Transcreener ADP fluorescence polarization; series mostly up to 50 µM; note: nearly all actives have a fitted effect of over 60% in size; note: potency is the fitted concentration of half-maximal effect;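 for activity change, negative = inhibition: recombinant human CLK4 phosphorylating RS repeat peptide at 1 µM ATP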
In short: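 Kinase activity was measured as ADP production using Transcreener orange tracer (4 nM) and ADP antibody (1 ug/mL) fluorescence polarization, with ADP calculated from a calibration curve. The 1 h reaction contained 6.25 nM Clk4, 1 uM ATP and 100 uM RS peptide at pH 7.5 with Mg2+.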

[12] = molecular target: Ubiquitin carboxyl-terminal hydrolase 1 (Homo sapiens) (UniProt O94782); assay: Inhibitors of USP1/UAF1: Pilot qHTS (AID 504865); conditions: purified USP1/UAF1, Ub-rhodamine cleavage fluorescence; series mostly up to 54.9 µM;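 note: rhodamine fluorescence freed from ubiquitin-rhodamine substrate followed over time; top concentration of the series differs between compounds; nearly all actives have a fitted effect of over 35% in size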
In short: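 Deubiquitinase activity followed as kinetic rhodamine fluorescence release from 150 nM Ub-Rho. 1 nM USP1/UAF1 with compound, after 15 min room-temperature preincubation, in HEPES pH 7.8 buffer containing TCEP, EDTA, BSA and Tween-20.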

[13] = Primary qHTS for small molecule stabilizers of the endoplasmic reticulum resident proteome: Secreted ER Calcium Modulated Protein (SERCaMP) assay (AID 1508630); conditions: SH-SY5Y GLuc-SERCaMP (Gaussia luciferase released on ER calcium loss) secretion, thapsigargin, luminescence; series mostly up to 38.4 µM
In short: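 The SH-SY5Y reporter protocol was run at 3 concentrations up to 38.3 uM (primary) or 11 concentrations (follow-up): 16 h compound, 100 nM thapsigargin for 4 h, then extracellular luciferase luminescence.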

[14] = molecular target: Cytochrome P450 3A4 (Homo sapiens) (UniProt P08684); assay: qHTS Assay for Activators of Cytochrome P450 3A4 (AID 885); conditions: recombinant CYP3A4, Luciferin-PPXE luminescence, 60 min; series mostly up to 57.1 µM; note: nearly all actives have a fitted effect of over 65% in size
In short: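 Luminescent readout of luciferin formed from 25 uM Luciferin-PPXE (KM level) by 20 nM CYP3A4 in 200 mM KPO4, with 60 min NADPH-driven reaction at room temperature after 10 min compound exposure. Ketoconazole (57 uM) defined 100% inhibition.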

Chain of Ubiquitin carboxyl-terminal hydrolase 1 (Homo sapiens) (O94782 whole entry, looked up): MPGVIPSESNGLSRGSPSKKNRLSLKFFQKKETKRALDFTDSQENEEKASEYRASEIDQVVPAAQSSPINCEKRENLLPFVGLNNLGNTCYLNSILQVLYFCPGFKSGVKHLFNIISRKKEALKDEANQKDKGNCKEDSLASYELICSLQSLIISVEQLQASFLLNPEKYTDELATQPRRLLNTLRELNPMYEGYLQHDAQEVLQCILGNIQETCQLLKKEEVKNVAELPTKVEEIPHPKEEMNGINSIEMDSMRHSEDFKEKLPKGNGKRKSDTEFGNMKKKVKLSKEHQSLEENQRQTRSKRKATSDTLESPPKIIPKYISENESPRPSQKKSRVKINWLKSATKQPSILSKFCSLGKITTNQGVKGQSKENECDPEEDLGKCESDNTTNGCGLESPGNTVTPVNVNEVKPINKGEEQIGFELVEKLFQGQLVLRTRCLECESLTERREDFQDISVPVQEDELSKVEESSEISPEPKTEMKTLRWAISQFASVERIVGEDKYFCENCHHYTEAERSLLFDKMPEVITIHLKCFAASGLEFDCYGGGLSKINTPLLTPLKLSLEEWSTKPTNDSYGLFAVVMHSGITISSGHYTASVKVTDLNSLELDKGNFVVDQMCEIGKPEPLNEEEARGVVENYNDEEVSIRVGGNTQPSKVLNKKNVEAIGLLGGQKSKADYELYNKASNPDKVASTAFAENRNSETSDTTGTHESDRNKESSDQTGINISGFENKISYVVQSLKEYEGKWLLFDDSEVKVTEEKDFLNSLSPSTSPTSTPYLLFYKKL
Chain of 3',5'-cyclic-AMP phosphodiesterase 4B (Homo sapiens) (Q07343 whole entry, looked up): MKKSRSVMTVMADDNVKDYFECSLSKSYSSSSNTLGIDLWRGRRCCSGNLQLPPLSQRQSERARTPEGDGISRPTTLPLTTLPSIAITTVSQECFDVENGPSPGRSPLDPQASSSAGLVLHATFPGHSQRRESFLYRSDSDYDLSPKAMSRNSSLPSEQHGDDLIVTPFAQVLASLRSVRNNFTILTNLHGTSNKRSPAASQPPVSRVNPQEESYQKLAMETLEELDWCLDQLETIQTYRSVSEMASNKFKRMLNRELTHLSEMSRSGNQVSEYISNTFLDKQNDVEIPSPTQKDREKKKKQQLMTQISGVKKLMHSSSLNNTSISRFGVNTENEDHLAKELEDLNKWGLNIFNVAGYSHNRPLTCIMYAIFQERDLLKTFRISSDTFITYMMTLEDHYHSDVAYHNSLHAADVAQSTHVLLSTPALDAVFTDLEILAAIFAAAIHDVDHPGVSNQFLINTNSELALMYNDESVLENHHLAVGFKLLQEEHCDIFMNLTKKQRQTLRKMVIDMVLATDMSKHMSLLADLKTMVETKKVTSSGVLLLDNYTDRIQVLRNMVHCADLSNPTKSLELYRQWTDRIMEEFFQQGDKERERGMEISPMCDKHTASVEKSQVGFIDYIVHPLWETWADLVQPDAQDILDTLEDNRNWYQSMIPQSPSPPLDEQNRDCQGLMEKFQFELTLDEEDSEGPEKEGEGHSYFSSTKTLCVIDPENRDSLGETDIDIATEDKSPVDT
Chain of Lysosomal acid glucosylceramidase (Homo sapiens) (P04062 whole entry, looked up): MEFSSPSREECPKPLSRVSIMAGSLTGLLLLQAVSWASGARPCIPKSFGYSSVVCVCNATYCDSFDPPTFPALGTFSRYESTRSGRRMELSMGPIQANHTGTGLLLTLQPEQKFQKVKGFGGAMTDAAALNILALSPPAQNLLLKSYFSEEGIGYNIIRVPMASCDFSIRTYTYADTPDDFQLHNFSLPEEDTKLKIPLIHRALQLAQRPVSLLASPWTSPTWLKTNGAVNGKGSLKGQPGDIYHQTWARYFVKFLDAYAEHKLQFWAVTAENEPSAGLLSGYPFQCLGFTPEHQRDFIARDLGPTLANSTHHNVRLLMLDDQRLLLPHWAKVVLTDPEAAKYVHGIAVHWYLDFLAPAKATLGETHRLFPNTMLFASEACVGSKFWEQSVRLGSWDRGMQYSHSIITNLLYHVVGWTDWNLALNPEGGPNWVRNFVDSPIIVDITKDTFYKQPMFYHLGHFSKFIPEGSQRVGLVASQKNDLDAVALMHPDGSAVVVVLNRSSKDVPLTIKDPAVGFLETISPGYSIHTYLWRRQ
Chain of Dual specificity protein kinase CLK4 (Homo sapiens) (Q9HAZ1 whole entry, looked up): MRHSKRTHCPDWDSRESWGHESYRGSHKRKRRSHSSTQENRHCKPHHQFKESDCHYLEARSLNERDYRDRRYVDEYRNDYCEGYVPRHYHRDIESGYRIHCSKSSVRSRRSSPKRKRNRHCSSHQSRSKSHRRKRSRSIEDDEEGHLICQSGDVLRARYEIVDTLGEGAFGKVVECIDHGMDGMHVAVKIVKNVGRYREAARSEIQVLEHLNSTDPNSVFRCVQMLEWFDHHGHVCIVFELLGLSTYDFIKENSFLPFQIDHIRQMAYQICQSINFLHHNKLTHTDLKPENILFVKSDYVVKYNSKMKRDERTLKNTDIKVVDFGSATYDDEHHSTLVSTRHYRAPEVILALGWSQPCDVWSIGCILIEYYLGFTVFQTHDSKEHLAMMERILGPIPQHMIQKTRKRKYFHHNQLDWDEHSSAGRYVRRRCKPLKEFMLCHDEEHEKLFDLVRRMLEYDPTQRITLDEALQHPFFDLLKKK
Chain of Glucocorticoid receptor (Homo sapiens) (P04150 whole entry, looked up, the tested form may be a part): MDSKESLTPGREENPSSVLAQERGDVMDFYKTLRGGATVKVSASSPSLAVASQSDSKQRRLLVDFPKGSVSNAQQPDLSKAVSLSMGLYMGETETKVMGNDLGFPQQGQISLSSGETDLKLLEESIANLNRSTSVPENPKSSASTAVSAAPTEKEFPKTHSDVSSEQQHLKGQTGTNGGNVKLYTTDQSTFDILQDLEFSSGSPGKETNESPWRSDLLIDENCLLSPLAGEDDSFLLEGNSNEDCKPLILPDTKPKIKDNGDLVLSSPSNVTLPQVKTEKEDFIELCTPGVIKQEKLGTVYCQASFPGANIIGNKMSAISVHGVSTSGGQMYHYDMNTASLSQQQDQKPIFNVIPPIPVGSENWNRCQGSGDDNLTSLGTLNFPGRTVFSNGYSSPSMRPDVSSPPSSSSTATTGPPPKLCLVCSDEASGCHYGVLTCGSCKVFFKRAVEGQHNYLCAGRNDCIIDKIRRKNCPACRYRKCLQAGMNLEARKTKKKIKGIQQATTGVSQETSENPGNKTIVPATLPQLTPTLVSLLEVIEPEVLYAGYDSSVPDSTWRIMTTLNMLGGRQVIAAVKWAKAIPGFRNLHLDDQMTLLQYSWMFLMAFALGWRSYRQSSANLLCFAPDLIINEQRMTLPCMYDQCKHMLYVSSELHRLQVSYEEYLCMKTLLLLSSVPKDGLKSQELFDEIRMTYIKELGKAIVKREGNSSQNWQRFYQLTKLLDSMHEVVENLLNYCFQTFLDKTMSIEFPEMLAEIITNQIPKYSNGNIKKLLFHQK
Chain of Cytochrome P450 3A4 (Homo sapiens) (P08684 whole entry, looked up): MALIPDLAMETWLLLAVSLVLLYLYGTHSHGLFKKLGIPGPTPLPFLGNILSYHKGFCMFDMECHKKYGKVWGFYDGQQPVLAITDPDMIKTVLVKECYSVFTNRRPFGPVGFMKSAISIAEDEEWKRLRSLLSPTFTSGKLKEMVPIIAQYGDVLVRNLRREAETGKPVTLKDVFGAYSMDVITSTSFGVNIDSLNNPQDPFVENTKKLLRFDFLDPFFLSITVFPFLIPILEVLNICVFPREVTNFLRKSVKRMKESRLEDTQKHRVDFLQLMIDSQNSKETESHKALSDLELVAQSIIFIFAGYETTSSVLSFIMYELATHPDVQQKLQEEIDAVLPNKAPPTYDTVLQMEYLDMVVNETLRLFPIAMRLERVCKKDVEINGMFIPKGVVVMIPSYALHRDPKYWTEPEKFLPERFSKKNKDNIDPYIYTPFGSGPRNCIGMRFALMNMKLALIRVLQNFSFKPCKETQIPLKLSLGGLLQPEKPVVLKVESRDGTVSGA

Structure (SMILES) | Potency [1] [µM] | activity change, negative = inhibition [2] [%] | activity change, negative = inhibition [3] [%] | activity, negative = inhibition [4] [%] | Potency [5] [µM] | Potency [6] [µM] | Potency [7] | Potency [8] | Potency [9] | Potency [10] | Potency [11] | Potency [12] | outcome [13] | Potency [14]
COCCn1c(=O)c(-c2ccccc2)nc2cnc(N3CCOCC3)nc21 | > 11.4 | -10.7 | 18.3 | -4.75 | > 9.22 | > 46 | inactive | inactive | inactive | inactive | inactive | inactive | inactive | –
Cc1ccccc1-c1cc(N2CCNCC2)ncn1 | > 11.4 | 8.27 | 15.7 | 8.55 | > 46 | > 46 | inactive | inactive | inactive | inactive | inactive | inactive | inactive | –
COCCNc1nc(-c2ccoc2)nc2ccccc12 | > 11.4 | 1.3 | -13.7 | 8.88 | > 46 | > 46 | inactive | – | inactive | inactive | inactive | inactive | inactive | inactive
c1cncc(CNc2ncncc2-c2ccoc2)c1 | > 11.4 | 2.19 | 7.14 | -4.52 | > 46 | > 46 | inactive | inactive | inactive | inactive | inactive | inactive | inactive | –
COCCn1c(=O)c(C)nc2cnc(OC)nc21 | > 11.4 | -9.91 | 5.14 | -16.1 | > 9.22 | > 46 | inactive | inactive | inactive | inactive | inactive | inactive | inactive | inactive
COc1ncc2nc(-c3ccc(Cl)cc3)c(=O)n(Cc3cccs3)c2n1 | > 11.4 | -16.7 | 2.52 | -18.3 | > 9.22 | > 46 | inactive | inactive | inactive | inactive | inactive | inactive | inactive | –
c1ccc(CNc2ncnc3ccc(-c4ccoc4)cc23)cc1 | > 11.4 | -25 | 11.4 | -19.6 | > 46 | > 46 | inactive | inactive | 14.1 µM (active) | 12.6 µM (active) | 12.6 µM (active) | inactive | inactive | –
